# Laboratory results as given in ChEMBL document CHEMBL3988442, “University of Dundee, Small-Polar-MMV Screening Library” (2021).
# Among all 53,000 compounds or so, about 900 (1.7%) showed an effect of 50% or more. The sample holds strong results, similar compounds and a random draw of the others, so the mix is not that of the screen.
# System: Mycobacterium tuberculosis
# Assay: Cornell - Phenotypic assay to identify agents that inhibit growth of Mycobacterium tuberculosis
# Type: functional
# Set-up: scale not given: direction of the effect not stated beside the values
# Conditions: 10 mM as filed; unlikely as a test dose
row,Compound,Percent Effect [%]
1,Cc1cc(N2CCCC2c2nnc3n2CCCCC3)nc(N)n1 (stereo not drawn),-31.59
2,CC(C)CC(=O)N1CC(=O)c2sc(NCCc3ccccc3)nc2C1,-41.09
3,COc1ccc(Cl)cc1S(=O)(=O)N(C)CC(N)=O,28.08
4,Cc1nnc(C(C)N2CCCN(Cc3ccc(F)cc3)CC2)o1 (stereo not drawn),8.155
5,CC(C)(C)C(=O)Nc1ccc(Oc2ccsc2C(=O)O)cc1,16.22
6,Cc1ccc(CN2CCC3(CCCN3C(=O)C(C)C)CC2)o1,-8.279
7,CCCN(CCc1ccccn1)C(=O)Cn1cc(C)cn1,6.805
8,CC(C)COCCCNC(=O)c1cccnc1N1CCOCC1,3.314
9,CCOc1ccc(Br)cc1-c1cc(N)[nH]n1.Cl,-17.72
10,N[C@H]1CC[C@@H](n2cc(C(=O)N[C@H]3CCCc4ccccc43)nn2)CC1,52.81
11,Cn1cnc2c1CCN(CCS(=O)(=O)c1ccc(Cl)cc1)C2,-6.56
12,Nc1ncc(-c2ccc(C(F)(F)F)cc2)c(C2CCCNC2)n1 (stereo not drawn),50.32
13,N#Cc1ccc(C(=O)O)nc1/C=C/c1cccc(Br)c1,10.67
14,CN1C(=O)[C@H](OC(N)=O)[C@@H](C(=O)Nc2ccccc2)C12CCNCC2,-56.88
15,O=C1NCc2ccc(NC(=O)C3CCCN3c3nccs3)cc21 (stereo not drawn),10.34
16,CN(C)Cc1cc(=O)n2c(n1)CN(C(=O)c1ccc[nH]1)CCC2.O=C(O)C(F)(F)F,-35.4
17,Cn1ccc(C(=O)Nc2nccn2Cc2ccccc2Cl)cc1=O,51.57
18,CN(Cc1nc(C(F)(F)F)cs1)C(=O)CCc1ccccn1,3.481
19,CCn1nc(C)cc1C(=O)N1C[C@@H]2C[C@@H](c3nnc(C)[nH]3)O[C@@H]2C1,-8.9
20,Cc1ccc(NCC2(O)CCNCC2)cc1C,-25.1
21,CCOc1ccc(NC(=O)N2CCC(n3cncn3)CC2)cc1Cl,-30.56
22,CC(=O)N1CCC2(CCN(S(=O)(=O)c3ccccc3)CC2)C1,-13.67
23,COc1cc(C(=O)N(CCC#N)Cc2ccccn2)ccc1C,2.226
24,Cc1nonc1OCCNC(=O)COc1ccc(Cl)cc1Cl,17.56

row,Compound,Percent Effect [%]
1,Cc1nc(N2CCOCC2)nc(C)c1NC(=O)Cc1ccc(Cl)cc1,-26.81
2,Cc1cc(C(F)F)nn1C(C)C(=O)NCc1nccn1C (stereo not drawn),-1.635
3,O=S(=O)(NC1CCC2(CC1)OCCO2)c1ccccc1Br,9.266
4,CC(C)c1nc(S(=O)(=O)N(C)c2ccc(F)cc2)c[nH]1,0.9821
5,COC(=O)[C@]12CNC[C@H]1CN(Cc1nc(C)c[nH]1)C2,-13.35
6,Cc1nc2c(c(NCc3nc4ccccc4s3)n1)CCNCC2,90.34
7,CC(C)NC(=O)c1nc(COc2ccc3c(c2)OCO3)no1,22.39
8,CC1CC(=O)c2cc(C(=O)N3CCN(C)CC3)c(=O)[nH]c2C1 (stereo not drawn),4.231
9,O=C(NCCC(O)c1ccoc1)Nc1cccs1 (stereo not drawn),106.1
10,O=C(COc1coc(CN2CCOCC2)cc1=O)c1ccc(Cl)cc1,4.659
11,COCCN1CCCC(c2nc(C)n3c(C)c(C)sc23)C1 (stereo not drawn),6.759
12,COc1c(CNCC(O)c2ccccc2F)c(C(C)C)nn1C (stereo not drawn),-39.06
13,O=C(CNc1ccc(OC2CCOC2)cc1)NCc1ccco1 (stereo not drawn),37.67
14,CN(Cc1cnccn1)S(=O)(=O)c1ccc(C(F)(F)F)nc1,-14.08
15,COC(=O)C(NC(=O)C(C)C)c1cc(F)ccc1F (stereo not drawn),35.55
16,O=C(NCCNc1ncccn1)c1ccc(Br)cc1,-16.37
17,CC(C)N(C)S(=O)(=O)N(Cc1cccs1)Cc1cccs1,53.57
18,CCc1ccc(NC(=O)N2C[C@H]3C[C@H](C(=O)N4CCCC4)[C@@H](C2)O3)cc1,-25.04
19,CCC(NC(=O)Nc1ccc(OC)c(C)c1)c1noc(C)n1 (stereo not drawn),-4.83
20,CN1CCN(C(=O)c2cc(-c3cnc(N4CCCC4)nc3)cn2C)CC1,2.355
21,CC(=O)N[C@H]1CN(S(=O)(=O)N(C)Cc2ccccc2)C[C@@H]1C1CC1,14.84
22,Cc1noc(NC(=O)CCNC(=O)c2ccc(Br)cc2)n1,-19.08
23,CCC(C)NC(=O)Cn1ccc2sc(C)cc2c1=O (stereo not drawn),17.39
24,CN(C)c1nccc(C2CN(c3cnccn3)CCO2)n1 (stereo not drawn),-32.07

row,Compound,Percent Effect [%]
1,CN(C)CCNc1ccc(-c2nc(COc3ccccc3)no2)cn1,16.69
2,Cc1nc(Nc2cnccn2)cc(C2CCCN(C(C)C)C2)n1 (stereo not drawn),-5.253
3,Cc1cc(-c2ccccc2Cl)nc(N)n1,22.73
4,Cn1nc2c(c1NC(=O)c1cccs1)CCC2,1.253
5,O=C(c1cc(C2CC2)n[nH]1)N1C[C@H]2CC[C@](O)(c3ccccc3F)[C@H]2C1,50.52
6,CCOc1ccccc1C(=O)N1CC(=O)N(C2CCC2)CC(O)C1 (stereo not drawn),12.12
7,Cc1nn(C)cc1C(=O)Nc1cccc(CN2CCC(CO)CC2)c1,-50.57
8,COC(=O)N1CCC(Nc2ccc(Cl)c(C#N)n2)C1 (stereo not drawn),21.5
9,COc1ncc(CN2C[C@@H]3CC[C@@](O)(c4ccc(C)cn4)[C@@H]3C2)cn1.O=C(O)CC(O)(CC(=O)O)C(=O)O,-1.54
10,CC1=N[C@@]2(CC[C@@H]3CN(C(=O)NCc4ccccc4C)C[C@@H]32)C(=O)N1,15.83
11,O=C(Nc1ccnc2ccnn12)c1ccc(N2CCC(O)CC2)cc1,85.62
12,O=C(CCc1ccco1)Nc1cc(C(F)(F)F)c[nH]c1=O,7.769
13,CC(C)CC(=O)Nc1ccc(Oc2ccsc2C(=O)O)cc1,38.91
14,CN1CCCc2cc(-c3cncn3CCNC3CCS(=O)(=O)C3)ccc21.Cl (stereo not drawn),6.115
15,OCC1(CC2CCCCO2)CCN(c2cnc3ccccc3n2)CC1 (stereo not drawn),107
16,COc1ccc(C(=O)NS(C)(=O)=O)cc1-c1ccccc1,36.61
17,COc1ccccc1OC1CN(C(=O)c2ccc(C(C)=O)s2)C1,-4.28
18,O=C(c1cc(C2CC2)[nH]n1)N1CCN(Cc2ccc(Cl)cc2)CC1,-11.68
19,COc1ccc(CNC(Cc2ccsc2)c2ccc(C)cn2)cc1OC.Cl (stereo not drawn),26.36
20,COCc1nc2cc(NCc3nc(C)cs3)ccc2o1,107.4
21,Cc1ccc(C2CSCCN2C(=O)c2cc(C(N)=O)cs2)o1 (stereo not drawn),23.87
22,Cc1[nH]nc2ncc(C(=O)N3CCCC3c3noc(C(C)C)n3)cc12 (stereo not drawn),24.5
23,COc1cccc(CNCc2ccc(F)cc2Cl)c1O,52.17
24,CCn1cc(CN2C[C@@H]3CCCN3C[C@H]2CCSC)c(C)n1,-15.91

row,Compound,Percent Effect [%]
1,O=C(c1ccc(COc2ccc(Cl)cc2)o1)N1N=CCC1(O)C(F)(F)F (stereo not drawn),61.62
2,O=c1c(S(=O)(=O)N2CCCCC2)cccn1Cc1ccccc1Cl,9.959
3,CNC(=O)CS(=O)(=O)C1CCN(S(=O)(=O)c2ccccc2Br)CC1,7.561
4,O=S(=O)(NCCNc1ccc(-n2cccc2)nn1)c1ccccc1,105.3
5,Cc1nnc(C2CCN(C(=O)c3ccc(-n4cccc4)cc3)CC2)s1,34.12
6,Cn1cc(NC(=O)Cn2c(CS(C)(=O)=O)nc3ccccc32)cn1,-19.06
7,CCNC(=O)[C@@H]1C[C@H](NC(=O)Cn2ccnc2)CN1Cc1ccsc1,104.2
8,O=C(CCn1c(=O)oc2ccccc21)NCC(O)c1ccccc1 (stereo not drawn),-6.039
9,Cc1cc(C(=O)N(C)CCN(C)C(=O)OC(C)(C)C)oc1C,-8.303
10,O=C(Nc1nc2c(s1)CCC2)NC1CCCC1,34.54
11,Cc1cccc(-c2nccnc2C2CCN(C)CC2)c1C,-15.39
12,CCOc1cccc2c1OCC(C(=O)NS(=O)(=O)c1c(C)noc1C)=C2,106
13,COCCn1ccc2c(C(=O)O)cccc21,17.17
14,O=C(O)c1ccc(S(=O)(=O)Nc2c(F)cccc2-n2cccn2)cc1,7.087
15,O=c1cc(CN2CCCC2)nc2n1CCCN(CC1CC1)C2,-16.69
16,O=C(Nc1cccc2c1CCCC2)C1CCCN1c1nccs1 (stereo not drawn),-2.486
17,COc1cccc(NC(=O)Nc2ccc3c(c2)CC(=O)N3)c1,-2.338
18,CCN(CC)c1ccc(NS(=O)(=O)c2cncc(F)c2)cn1,62.74
19,CCOCC(=O)Nc1nccn1Cc1ccccc1Cl,48.83
20,Cc1[nH]/c(=N\C(=O)c2csc(NC3CC3)n2)sc1C,53.16
21,Cc1cc(C)n(C2CN(CC(=O)N(C)Cc3ccco3)C2)n1,-1.246
